Assay [1] is described as follows: antimalarial activity against Dd2 strain (AID 2302;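 active = growth inhibition above 50% at the single 2 µM test dose, taken to imply half-maximal potency below 2 µM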;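 also: 0% = DMSO untreated growth and 100% = chloroquine plus artemisinin killed control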). To be noted: P. falciparum Dd2 in RBCs, LDH growth readout, 72 h; at 2 µM; hits give high values.
Assay [2] can be described thus: human hepatoma cell viability loss – ATP luminescence, cytotoxicity control for P. falciparum antimalarial project, primary screen (AID 2303;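 active = inhibition above 50%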;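 also: 0% = DMSO wells and 100% = digitonin-killed cells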). To be noted: HepG2 viability, 24-48 h, at 10 µM, hits give high values.
Assay [3] deals with L-lactate dehydrogenase (Plasmodium falciparum (isolate CDC / Honduras)) (UniProt Q27743). The experiment in a line: PfLDH activity inhibition – cell lysate, 3D7 strain, counter-screen for P. falciparum growth inhibition project (AID 2304).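 Also: 0% = vehicle and 100% = reference inhibitor.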 Conditions: P. falciparum 3D7 crude extract, LDH APAD/NBT absorbance; at 2 µM; hits give high values.
Assay [4] is described as follows: inhibition of 3D7 malaria parasite growth – strain 3D7 (AID 2306).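 Also: 0% = DMSO wells and 100% = chloroquine plus artemisinin control wells.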 Conditions: P. falciparum 3D7 erythrocytic growth, LDH absorbance, 72 h; at 2 µM; hits give high values.
The target of assay [5] is Calcium-dependent protein kinase 1 (Plasmodium falciparum (isolate 3D7)) (UniProt P62344). As to the kind of experiment: PfCDPK1 kinase inhibitors, biochemical, TCAMS library (AID 1159585; cut-off not given, nearly all actives have IC50 up to about 0.98 µM;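 also: inhibitors leave more ATP so luminescence rises with inhibition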). Conditions: recombinant PfCDPK1, Kinase-Glo ATP depletion luminescence.
Assay [6] addresses Plasmodium falciparum protein kinase 6 (PK6, PF3D7_1337100) (UniProt Q8IDW1). The experiment in a line: PfPK6 kinase inhibitors, biochemical, TCAMS library (AID 1159586). To be noted: recombinant PfPK6, Kinase-Glo ATP depletion luminescence.
Assay [7] deals with Protein kinase 7 (PK7), Plasmodium falciparum 3D7 (PF3D7_0213400) (UniProt Q7YTF7). As to the kind of experiment: inhibition of Plasmodium PK7 catalytic activity – biochemical, TCAMS antimalarial set, Kinase-Glo luminescence (AID 1159587). Conditions: recombinant PfPK7, Kinase-Glo ATP depletion luminescence.
The target of assay [8] is Calcium-dependent protein kinase 4 (Plasmodium falciparum (isolate 3D7)) (UniProt Q8IBS5). As to the kind of experiment: PfCDPK4 kinase inhibitors, biochemical, TCAMS library (AID 1159588; cut-off not given, nearly all actives have IC50 up to about 0.91 µM). Conditions: recombinant PfCDPK4, Kinase-Glo ATP depletion luminescence.

Unmarked numbers belong to inactive results. For part of these data: Potency and affinity values are given separately. The source made the active and inactive calls. Unless noted, no rule for the calls is given here.

Sequence of L-lactate dehydrogenase (Plasmodium falciparum (isolate CDC / Honduras)) (Q27743 whole entry, looked up): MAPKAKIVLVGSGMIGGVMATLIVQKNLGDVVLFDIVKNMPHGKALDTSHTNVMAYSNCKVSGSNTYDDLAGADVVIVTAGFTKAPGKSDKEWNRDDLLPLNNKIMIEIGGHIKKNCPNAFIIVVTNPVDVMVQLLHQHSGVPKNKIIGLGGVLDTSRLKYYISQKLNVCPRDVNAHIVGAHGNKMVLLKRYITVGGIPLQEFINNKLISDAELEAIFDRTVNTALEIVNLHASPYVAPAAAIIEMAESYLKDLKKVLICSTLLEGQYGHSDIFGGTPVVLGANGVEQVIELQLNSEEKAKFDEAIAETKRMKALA
Sequence of Calcium-dependent protein kinase 4 (Plasmodium falciparum (isolate 3D7)) (Q8IBS5 whole entry, looked up): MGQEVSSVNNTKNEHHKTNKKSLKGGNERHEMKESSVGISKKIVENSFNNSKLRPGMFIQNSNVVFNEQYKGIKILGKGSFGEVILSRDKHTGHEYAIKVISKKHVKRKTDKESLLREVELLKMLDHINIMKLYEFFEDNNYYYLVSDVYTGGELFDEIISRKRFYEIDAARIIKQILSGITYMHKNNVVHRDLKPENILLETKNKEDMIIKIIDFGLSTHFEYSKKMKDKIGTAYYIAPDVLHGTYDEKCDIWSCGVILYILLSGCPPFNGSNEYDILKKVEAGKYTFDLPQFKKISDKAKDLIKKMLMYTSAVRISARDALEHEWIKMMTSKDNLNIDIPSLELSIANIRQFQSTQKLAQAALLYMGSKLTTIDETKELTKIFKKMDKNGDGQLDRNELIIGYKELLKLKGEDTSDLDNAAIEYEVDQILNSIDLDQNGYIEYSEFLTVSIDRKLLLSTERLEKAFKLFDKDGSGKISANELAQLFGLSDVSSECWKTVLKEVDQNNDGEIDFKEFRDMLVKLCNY
Sequence of Plasmodium falciparum protein kinase 6 (PK6, PF3D7_1337100) (Q8IDW1 1-305): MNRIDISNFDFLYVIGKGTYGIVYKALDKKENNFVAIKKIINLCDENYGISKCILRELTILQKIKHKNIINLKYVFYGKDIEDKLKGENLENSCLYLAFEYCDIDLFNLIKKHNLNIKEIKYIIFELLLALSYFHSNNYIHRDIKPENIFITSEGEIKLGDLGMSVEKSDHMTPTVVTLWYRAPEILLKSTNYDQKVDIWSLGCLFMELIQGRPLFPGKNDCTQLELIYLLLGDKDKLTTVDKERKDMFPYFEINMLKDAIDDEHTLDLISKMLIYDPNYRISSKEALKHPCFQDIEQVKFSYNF
Sequence of Calcium-dependent protein kinase 1 (Plasmodium falciparum (isolate 3D7)) (P62344 whole entry, looked up): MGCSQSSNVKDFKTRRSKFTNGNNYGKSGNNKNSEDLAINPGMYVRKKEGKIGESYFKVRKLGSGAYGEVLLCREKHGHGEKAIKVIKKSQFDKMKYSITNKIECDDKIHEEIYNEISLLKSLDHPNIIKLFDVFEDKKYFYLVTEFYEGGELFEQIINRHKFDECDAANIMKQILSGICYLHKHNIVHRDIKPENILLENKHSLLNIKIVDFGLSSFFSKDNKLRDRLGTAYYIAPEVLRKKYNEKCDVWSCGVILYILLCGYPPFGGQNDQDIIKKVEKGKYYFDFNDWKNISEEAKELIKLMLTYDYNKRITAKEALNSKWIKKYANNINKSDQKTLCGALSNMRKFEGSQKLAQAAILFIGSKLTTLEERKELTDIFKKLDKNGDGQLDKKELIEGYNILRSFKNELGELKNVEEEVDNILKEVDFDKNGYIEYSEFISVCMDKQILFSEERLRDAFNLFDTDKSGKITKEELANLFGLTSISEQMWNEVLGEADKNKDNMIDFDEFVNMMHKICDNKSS
Sequence of Protein kinase 7 (PK7), Plasmodium falciparum 3D7 (PF3D7_0213400) (Q7YTF7 1-343): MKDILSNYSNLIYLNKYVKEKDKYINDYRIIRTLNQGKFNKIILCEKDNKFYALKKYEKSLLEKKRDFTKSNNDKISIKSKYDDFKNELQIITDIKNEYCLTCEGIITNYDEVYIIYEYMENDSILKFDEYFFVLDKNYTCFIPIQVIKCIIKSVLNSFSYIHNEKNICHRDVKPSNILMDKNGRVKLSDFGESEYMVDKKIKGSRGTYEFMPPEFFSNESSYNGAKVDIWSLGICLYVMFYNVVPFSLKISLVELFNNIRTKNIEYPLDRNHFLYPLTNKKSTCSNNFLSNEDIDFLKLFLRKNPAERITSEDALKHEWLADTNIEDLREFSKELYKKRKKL

On to `CCCCCCCN1CC[C@H](CC(=O)Nc2ccnc3ccc(OC)cc23)[C@@H](CC)C1`, for which the growth inhibition in assay [1] was 75% (active); in assay [4], 101% (active). Also, the inhibition in assay [2] was 14%; in assay [3] it was -4%. Further, the result in assay [5], in assay [6], in assay [7] and in assay [8] was inactive.
As for `c1ccc(CNc2nc(NCCc3cnc[nH]3)nc(N3CCCC4CCCCC43)n2)cc1` (centres undefined), the growth inhibition in assay [1] is 100% (active); in assay [4] it was 98% (active). For the same compound, the inhibition in assay [2] is -6%; in assay [3], -3%. The outcome in assay [5], in assay [6], in assay [7] and in assay [8] was inactive.
Turning to `COc1ccccc1NC(=O)Nc1cccc(-c2ccc(-c3nc4c(C)cccc4[nH]3)s2)c1`, the growth inhibition in assay [1] is 46%; in assay [4] it was 100% (active). Also, the figures for the inhibition in assay [2] and in assay [3] were 19% and 3%, respectively. Moreover, the result in assay [5], in assay [6], in assay [7] and in assay [8] was inactive.
Consider `COc1cccc([C@@H](CC(=O)Nc2cc(C(F)(F)F)ccc2OC)Nc2ccc(C#N)c3ccccc23)c1`, for which the growth inhibition in assay [1] was 53% (active); in assay [4] it was 96% (active). Besides, the inhibition in assay [2] was 19%; in assay [3] it was -3%. For the same compound, the outcome in assay [5], in assay [6], in assay [7] and in assay [8] was inactive.
For the compound `Cc1ccccc1C1CCN(C2CCC(NC(=O)c3csc(-c4cccc(Cl)c4)n3)CC2)CC1` (centres undefined), the growth inhibition is 42% in assay [1] and 85% (active) in assay [4]. Further, the inhibition in assay [2] was 33%; in assay [3] it was 3%. Further, the outcome in assay [5], in assay [6], in assay [7] and in assay [8] was inactive.
With `CCOC(=O)c1ccc(NC(=O)Nc2cccc(-c3cccc(-c4nc5ccc(F)cc5[nH]4)c3)c2)cc1`, the figures for the growth inhibition in assay [1] and in assay [4] were 100% (active) and 101% (active), respectively. Moreover, the inhibition in assay [2] is 85% (active); in assay [3], 6%. Moreover, the outcome in assay [5], in assay [6], in assay [7] and in assay [8] was inactive.
For `CC(=O)CCc1ccc(OCCN(Cc2ccccc2C(F)(F)F)c2ccc(C#N)c(C(F)(F)F)c2)cc1`, the values for the growth inhibition in assay [1] and in assay [4] were 87% (active) and 100% (active), respectively. The figures for the inhibition in assay [2] and in assay [3] were 14% and 0%, respectively. For the same compound, the outcome in assay [5], in assay [6], in assay [7] and in assay [8] was inactive.
On to `Cc1nc2ccc3ccc(CNc4ccc(C(=O)N[C@@H](CCC(=O)O)C(=O)O)c(F)c4)cc3c2c(=O)[nH]1`, for which the growth inhibition in assay [1] and in assay [4] was 96% (active) throughout. Further, the inhibition in assay [2] was 41%; in assay [3], -1%. Besides, the outcome in assay [5], in assay [6], in assay [7] and in assay [8] was inactive.
As to `Cc1ccc(N)cc1-c1nc(NC2CC(C)(C)NC(C)(C)C2)nc2c1ccc(=O)n2-c1c(F)cccc1F`, the growth inhibition in assay [1] is 1%; in assay [4], 98% (active). Besides, the results for the inhibition in assay [2] and in assay [3] were 0% and -5%, respectively. Further, the outcome in assay [5], in assay [6], in assay [7] and in assay [8] was inactive.
Take `CC(Oc1ccc(Cl)cc1)C(=O)N(C)C1CCN(CCCCCNC(=O)/C=C/c2ccc(Cl)c(Cl)c2)CC1` (centres undefined): the growth inhibition in assay [1] was 10%; in assay [4], 85% (active). The inhibition in assay [2] is 61% (active); in assay [3] it was -2%. Besides, the result in assay [5], in assay [6], in assay [7] and in assay [8] was inactive.
Consider `C=C(C)Cn1cc(C2CCN(CCN3CCC(CNC(=O)c4ccc(-c5ccc(C#N)cc5)cc4)CC3)CC2)c2ccccc21`, for which the growth inhibition in assay [1] was 94% (active); in assay [4], 99% (active). Besides, the inhibition in assay [2] was 64% (active); in assay [3], -3%. Also, the result in assay [5], in assay [6], in assay [7] and in assay [8] was inactive.
For `COc1ccc(-c2ccc([N+](=O)[O-])cc2C(=O)NCC(C)Oc2ccc(C(F)(F)F)cc2)cc1` (centres undefined), the results for the growth inhibition in assay [1] and in assay [4] were 81% (active) and 102% (active), respectively. For the same compound, the inhibition in assay [2] was 6%; in assay [3] it was 5%. Besides, the outcome in assay [5], in assay [6], in assay [7] and in assay [8] was inactive.
Consider `O=S(=O)(NCCN1CCCC1)c1cccc(-c2cccc(CNCc3ccsc3)c2)c1`, for which the growth inhibition in assay [1] was 55% (active); in assay [4] it was 101% (active). Further, the values for the inhibition in assay [2] and in assay [3] were 69% (active) and 6%, respectively. The outcome in assay [5], in assay [6], in assay [7] and in assay [8] was inactive.
Regarding `Cc1ccccc1N1CCN(c2ccc(C(=O)NC(C)C)cn2)CC1`, the figures for the growth inhibition in assay [1] and in assay [4] were 91% (active) and 89% (active), respectively. For the same compound, the inhibition in assay [2] was 13%; in assay [3] it was -2%. Further, the result in assay [5], in assay [6], in assay [7] and in assay [8] was inactive.
As for `Cc1ccc(C(CC(=O)Nc2nccs2)c2ccc(OC(C)C)cc2)cc1` (centres undefined), the growth inhibition is 90% (active) in assay [1] and 94% (active) in assay [4]. The inhibition in assay [2] was 5%; in assay [3] it was 3%. Besides, the outcome in assay [5], in assay [6], in assay [7] and in assay [8] was inactive.
Turning to `CNC(=O)c1cc(S(=O)(=O)N2CCN(c3ccccn3)CC2)c(C)s1`, the figures for the growth inhibition in assay [1] and in assay [4] were 52% (active) and 91% (active), respectively. In addition, the inhibition in assay [2] is -2%; in assay [3] it was -1%. The outcome in assay [5], in assay [6], in assay [7] and in assay [8] was inactive.
`CCCCN(CCCC)C(=Nc1cccc(Cl)c1Cl)Nc1ccc(C#N)cc1O`: the results for the growth inhibition in assay [1] and in assay [4] were 69% (active) and 89% (active), respectively. Further, the inhibition in assay [2] is 4%; in assay [3], -6%. The outcome in assay [5], in assay [6], in assay [7] and in assay [8] was inactive.
In the case of `Cn1nc(C(=O)N2CCC(c3[nH]ncc3Cc3ccccc3)CC2)c2ccccc2c1=O`, the growth inhibition in assay [1] and in assay [4] was 95% (active) each time. The inhibition in assay [2] is 5%; in assay [3], -2%. Also, the outcome in assay [5], in assay [6], in assay [7] and in assay [8] was inactive.

These data come from PubChem BioAssay.
